Experimental data taken from PubChem BioAssay.

Assay: CREB reporter modulators under forskolin, primary screen, cell-based, PC12, CRE-LacZ reporter, forskolin-stimulated (AID 1146);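 note: PC12 cells with 6xCRE LacZ reporter stimulated by forskolin 10 µM; beta-galactosidase reporter signal reflecting CREB driven transcription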
Settings: luminescence, 4.5 h, higher = more signal, called active from +8 up or from −8 down

z-score, inactive:
CCOC(=O)C[C@H]1[C@H](OC(=O)Cc2ccc3c(c2)OCO3)[C@@H](NC(=O)Cc2ccc(OC)cc2)c2cc(OCCCO)ccc2N1C(=O)Cc1ccc(OC)cc1 -0.0811
COC(=O)[C@@]1(Cc2ccccc2)[C@H]2c3cc(C(=O)N4CCCC4)n(Cc4ccc(OC)c(OC)c4)c3C[C@H]2CN1C(=O)c1ccccc1 0.208
[N-]=[N+]=Nc1ccccc1C[C@]1(C(=O)N2CCOCC2)N=C(c2ccc(OCCCO)cc2)O[C@H]1c1ccccc1N=[N+]=[N-] -2.38
CC(C)(C)N1CC=CC23O[C@@H]4/C=C\CCCOC(=O)C4[C@H]2C(=O)N(CCCO)[C@@H]3C1=O (stereo partly drawn) -0.764
COc1ccc(CCNC(=O)[C@@H]2c3ccccc3C(=O)N(Cc3ccccc3OC)[C@H]2c2ccc(CO)cc2)cc1 -1.12
NC(=O)NCC#Cc1ccc2c(c1)[C@]1(C(=O)N2)[C@H](c2ccc(OCCO)cc2)N2[C@H](c3ccccc3)[C@H](c3ccccc3)OC(=O)[C@H]2[C@@H]1C(=O)O -0.719
COc1ccc(C(=O)Nc2ccc3c(c2)[C@@]2(O[C@H](CCO)[C@@H]([Si](C)(C)c4ccc(OC)cc4)[C@@H]2C)C(=O)N3Cc2ccccc2)cc1 -0.352
COC(=O)C1=CC(CCCO)=CC(c2cccs2)N(Cc2cc3c(cc2Br)OCO3)C=C1C(=O)OC (stereo not drawn) 0.458
O=C1O[C@H](c2ccccc2)[C@H](c2ccccc2)N2[C@H]1[C@@H](C(=O)O)[C@]1(C(=O)Nc3ccc(C#CCCO)cc31)[C@H]2c1ccc(OCCO)cc1 0.147
CCOC(=O)C[C@H]1[C@H](OC(=O)Cc2ccc3c(c2)OCO3)[C@@H](NC(=O)c2ccc3ccccc3n2)c2cc(OCCCO)ccc2N1C(=O)Cc1ccc(OC)cc1 0.637
O=C(NC1CC1)[C@@H]1c2ccccc2C(=O)N(Cc2cc(C(F)(F)F)cc(C(F)(F)F)c2)[C@H]1c1ccc(CO)cc1 -1.05
C=C(/C(=C/C[C@@H](OC(C)=O)c1cccc(OCCO)c1)c1cnc2ccccc2c1)C(C)C 1.32
O=C1C2C=CC(C(O)c3cccs3)N(Nc3ccc([N+](=O)[O-])cc3)C2C(=O)N1c1ccccc1 (stereo not drawn) -0.275
C[N+](C)(C)CCCC[C@@H]1NC(=O)[C@H]2C[C@@H](C(=O)NCCCCCNC(=O)CS)[C@@H](c3cccc(OCCO)c3)N2C1=O 0.487
COCCOC(=O)N1C(=O)[C@@]2(c3cc(C#CCC(C(=O)OC)C(=O)OC)ccc31)[C@H](c1ccc(O)cc1)N1[C@H](c3ccccc3)[C@H](c3ccccc3)OC(=O)[C@H]1[C@@H]2C(=O)Nc1nc2ccccc2s1 -0.521
COC(=O)[C@@]1(Cc2ccc(OC)cc2)[C@H]2c3cc(C(=O)N4CCCC4)n(Cc4c(CO)[nH]cc(C)c4=O)c3C[C@H]2CN1C(=O)c1ccccc1 1.41
O=C1C[C@]2(c3ccc([N+](=O)[O-])cc3)C(=O)N(C3CC3)c3cc(CO)ccc3[C@H]2N1C1CCCCC1 0.634
C=C(COC)/C(=C/C[C@@H](OC(C)=O)c1ccccc1OCCO)c1cnc2ccccc2c1 0.879
COCCOC(=O)N1C(=O)[C@@]2(c3cc(C#CC4(O)CCCCCC4)ccc31)[C@H](c1ccc(O)cc1)N1[C@H](c3ccccc3)[C@H](c3ccccc3)OC(=O)[C@H]1[C@@H]2C(=O)N1CCCCCCC1 -0.125
C=CCOC(=O)[C@@H]1[C@H]2C(=O)O[C@H](c3ccccc3)[C@H](c3ccccc3)N2[C@H](c2ccc(OCCOC(=O)[C@H]3C[C@H]4C(=O)N[C@@H](CCCCN(C)C)C(=O)N4[C@H]3c3ccc(O)cc3)cc2)[C@@]12C(=O)Nc1ccc(I)cc12 2.13
COC(=O)C[C@H]1O[C@@]2(C[C@@H]1[Si](C)(C)C)C(=O)N(C)c1ccccc12 -0.923
C=CCC(OC(C)=O)[C@@H]1[C@@H](N(Cc2cc3ccccc3o2)C(=O)c2cccc3ccccc23)c2cc(OCCCO)ccc2N1C(=O)c1ccc2ccccc2n1 (stereo partly drawn) -0.273
COC(=O)[C@@]1(Cc2ccc(OC)cc2)[C@H]2c3cc(C(=O)N4CCCC4)n(CCn4cc([N+](=O)[O-])nc4C)c3C[C@H]2CN1C(=O)c1ccccc1 0.861
